# From PubChem BioAssay (NCI)
# Values joined by “and” are separate entries in the source; they are usually repeats but may differ in a detail not shown here. Equal values may be shown once. This is part of a sample that, as a whole, favours compounds with a hit. Of some 83,000 tested, about 20% had one in any assay.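 Single-dose data. Exposure time 48 hours. Values below 10 considered active.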 Values without a mark were called inactive. Active and inactive are the calls of the source.
# Tested on: MDA-MB-468 breast
# Experiment: NCI-60 one-dose screen, 48 h (100 = growth as untreated, 0 = no growth, -100 = all killed)
# Conditions: 10 µM unless noted
row,Compound,growth
1,COC(=O)C12CC(NC(=O)c3csc([C@@H](C[C@H](C(C)C)N(C)C(=O)[C@@H](NC(=O)[C@H]4CCCCN4C)C(C)C)OC(C)=O)n3)(C1)C2,42.5%
2,CC(C)N=C(NC(C)C)N1CC1,118%
3,CC1CCCC(C[N+](C)(C)C)C1=O (stereo not given),97.3%
4,CCOc1cc(/C=N\Nc2nnc(C)n2N)c(C)cc1N(CCCl)CCCl,-21.1% (active)
5,COC1CC2c3ccccc3C1C(C)=[N+]2C (stereo not given),96.4%
6,C[C@@H]1C[C@H]2C(=O)O[C@@H](C)C(NC(=O)[C@H](Cc3cc(F)cc(F)c3)NC(=O)Nc3ccc(OS(=O)(=O)F)cc3)C(=O)N3CCC[C@H]3C(=O)N3CCO[C@H](C)[C@H]3C(=O)N[C@@H](CO)C(=O)N2C1 (stereo not given in full),-7.29% (active)
7,CC[S][Hg][Cl],116%
8,C/C(=C\c1ccn(-c2ccc(N)cc2)n1)[C@@H]1C[C@@H]2O[C@]2(C)CCC[C@H](C)[C@H](O)[C@@H](C)C(=O)C(C)(C)[C@@H](O)CC(=O)O1,13.9%
9,CC1=CC(=Nc2ccc(N(CCCl)CCCl)cc2)C=C(C)C1=O,-66.3% (active)
10,CN(C)C(=S)SSC(=S)N(C)C,96.6% and 108%
11,COc1ccc(N)cc1OC,109%
12,CCn1nccc1NC(=O)C(=O)c1cn(Cc2ccc(F)cc2)c2cccc(OC)c12,102%
13,COc1ccc2c(c1)c(-c1nc(-c3c[nH]c4ncccc34)cs1)cn2CCN1CCOCC1,0.314% (active)
14,Cn1cc(C(=O)C[n+]2ccccc2)c2ccccc21,88%
15,CCC(=O)C(CC(C)N1CCCCCC1)(c1ccccc1)c1ccccc1 (stereo not given),95.6%
16,CC1=C2C(=O)[C@](C)(CO)C=C2C(=O)[C@](C)(O)C12CC2,-69.8% (active)
17,O=C1OCCC1Br (stereo not given),106%
18,Clc1ccc(CSC(Cn2ccnc2)c2ccc(Cl)cc2Cl)cc1 (stereo not given),-2.39% (active)
19,O=C1NC(=O)C(=Cc2cccn2CCCCCn2c3ccccc3c(=O)c3ccccc32)C(=O)N1,107%
20,COC(=O)[C@@H](C)C[C@H](Cc1ccccc1)NC(=O)c1csc([C@@H](C[C@H](C(C)C)N(C)C(=O)[C@@H](NC(=O)[C@H]2CCCCN2C)C(C)C)OC(C)=O)n1,-11.2% (active)
21,CCCCn1c(=O)c(C(=O)NCc2ccccc2Cl)c(O)c2ccccc21,70.6%
22,Cc1c(O)c(CN(CCCl)CCCl)cc(CN(CCCl)CCCl)c1O,84.4%
23,CC[C@@H](C)C(=O)O[C@H]1[C@H](O)[C@H]2[C@@H](CN3C[C@@H](C)CC[C@H]3[C@@]2(C)O)[C@@H]2C[C@]34O[C@]5(O)[C@@H](OC(=O)[C@@](C)(O)CC)CC[C@@]3(C)[C@@H]5[C@@H](OC(C)=O)[C@@H](OC(C)=O)[C@H]4[C@@]21O,90.6%
24,O=C(Cc1ccccc1)NC(O)C(Cl)(Cl)Cl (stereo not given),104%
25,Cn1cnnc1[S-].[Au+].c1ccc([PH+](c2ccccc2)c2ccccc2)cc1,-49.1% (active)
